Results published in PubChem BioAssay.
Activity calls are given as the source filed them. Unless noted, the rule behind the calls is not given here.

Experiments:
[1] = HepG2 liver cancer cell viability effects, profiling panel, resazurin fluorescence, 24 h, PK04 Diversity Set (AID 1172); settings: higher = more signal; note: test concentration not given here
[2] = basal S. cerevisiae growth modulation, no modifier, primary screen, OD600, strain BY4716, 24 h, basal condition (AID 1173); settings: OD600, 24 h, higher = more signal, called active from +8 up or from −8 down
[3] = MM1S myeloma cell viability, profiling panel, resazurin fluorescence, basal, 24 h, PK04 Diversity Set (AID 1174); settings: higher = more signal, called active from +8 up or from −8 down;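 note: MM1S multiple myeloma cell line; test concentration not given here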
[4] = target: Dihydroorotate dehydrogenase (quinone), mitochondrial (Plasmodium falciparum (isolate 3D7)) (UniProt Q08210); test: PfDHODH enzyme inhibitors, primary screen, biochemical, C-terminal His tag, absorbance 600 nm (AID 1175); settings: DCIP absorbance 600 nm, higher = more signal, called active from +8 up or from −8 down;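 note: recombinant parasite enzyme with a five histidine tag at its C terminus; test concentration not given here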
Dihydroorotate dehydrogenase (quinone), mitochondrial (Plasmodium falciparum (isolate 3D7)), sequence (Q08210 whole entry, looked up): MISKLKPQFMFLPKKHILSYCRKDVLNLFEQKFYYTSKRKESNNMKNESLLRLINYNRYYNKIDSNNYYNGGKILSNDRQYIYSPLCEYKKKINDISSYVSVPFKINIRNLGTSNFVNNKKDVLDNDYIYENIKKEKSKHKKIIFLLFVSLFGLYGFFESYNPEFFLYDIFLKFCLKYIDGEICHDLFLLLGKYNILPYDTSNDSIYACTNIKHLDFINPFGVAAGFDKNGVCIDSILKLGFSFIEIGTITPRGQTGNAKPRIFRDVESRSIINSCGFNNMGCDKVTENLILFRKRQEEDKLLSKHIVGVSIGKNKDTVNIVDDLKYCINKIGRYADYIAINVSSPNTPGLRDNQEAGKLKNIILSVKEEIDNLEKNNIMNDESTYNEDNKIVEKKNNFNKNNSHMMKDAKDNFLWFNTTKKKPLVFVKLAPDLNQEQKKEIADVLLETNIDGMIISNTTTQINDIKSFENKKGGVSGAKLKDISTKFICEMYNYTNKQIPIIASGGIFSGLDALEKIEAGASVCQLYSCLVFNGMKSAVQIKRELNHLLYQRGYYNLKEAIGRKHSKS

[5] = P. aeruginosa biofilm formation inhibitors, primary screen, strain PAO1, LB-PBS medium, absorbance 600 nm (AID 1176); note: test concentration not given here; settings: P. aeruginosa PAO1 growth/biofilm, A600, 12 h; higher = more signal
[6] = S. cerevisiae RM11-1a growth modifiers, primary screen, strain RM11-1a, OD600, basal, 24 h (AID 1177); settings: OD600, 24 h, higher = more signal, called active from +8 up or from −8 down;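 note: cultures grown under basal conditions with no added stressor; test concentration not given here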
[7] = E. coli acrAB mutant growth effects, primary screen, E. coli filamentation inducers, strain DRC39, OD650, 24 h (AID 1178); settings: higher = more signal, called active from +8 up or from −8 down;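 note: growth measured as culture turbidity by optical density at 650 nm; test concentration not given here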
[8] = E. coli acrAB mutant growth effects, primary screen, E. coli filamentation inducers, strain DRC39, OD650, 48 h (AID 1179);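 note: screen aims at cell division blockers that make cells filament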; settings: E. coli DRC39 delta-acrAB growth, higher = more signal, called active from +8 up or from −8 down
[9] = RPMI8226 myeloma cell viability, profiling panel, resazurin fluorescence, basal, 24 h, PK04 Diversity Set (AID 1180); settings: higher = more signal;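 note: RPMI8826 multiple myeloma cell line at 5000 cells per well; test concentration not given here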
[10] = target: E3 ubiquitin-protein ligase XIAP (Homo sapiens) (UniProt P98170); test: XIAP binders, primary screen, biophysical, small-molecule microarray, fluorescence 635 nm (AID 1181); settings: small-molecule microarray binding, higher = more signal;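 note: score merges 667 nm emission and signal to noise over triplicate slides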
E3 ubiquitin-protein ligase XIAP (Homo sapiens), sequence (P98170 whole entry, looked up): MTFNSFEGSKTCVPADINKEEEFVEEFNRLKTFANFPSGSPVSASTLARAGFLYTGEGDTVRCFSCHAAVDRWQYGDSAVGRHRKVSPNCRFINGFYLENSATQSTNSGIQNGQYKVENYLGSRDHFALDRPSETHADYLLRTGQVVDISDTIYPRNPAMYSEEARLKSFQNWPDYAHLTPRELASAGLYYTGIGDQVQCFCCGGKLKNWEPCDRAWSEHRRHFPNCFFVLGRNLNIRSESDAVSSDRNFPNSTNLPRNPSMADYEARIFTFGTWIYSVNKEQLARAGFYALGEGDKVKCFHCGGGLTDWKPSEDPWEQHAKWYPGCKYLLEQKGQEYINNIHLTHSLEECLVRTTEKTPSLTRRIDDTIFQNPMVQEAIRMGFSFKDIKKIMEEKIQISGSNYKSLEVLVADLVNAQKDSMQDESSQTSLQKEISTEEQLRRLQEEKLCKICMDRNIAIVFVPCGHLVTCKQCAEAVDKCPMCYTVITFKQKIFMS

Row | Compound | z-score [1] | z-score [2] | z-score [3] | composite z-score [4] | z-score [5] | z-score [6] | z-score [7] | z-score [8] | z-score [9] | composite z-score [10]
1 | CC(C)OC(=O)CC(=O)CC(O)c1ccc([N+](=O)[O-])cc1 (stereo not given) | -0.55 | -1.41 (inactive) | -0.119 (inactive) | -1.12 (inactive) | -0.088 (inactive) | 0.0857 (inactive) | -0.346 (inactive) | 0.0547 (inactive) | -0.0948 | -0.212
2 | C=CCNC(=O)[C@@H]1[C@H]2C(=O)O[C@H](c3ccccc3)[C@H](c3ccccc3)N2[C@H](c2ccc(O)cc2)[C@@]12C(=O)Nc1ccc(C#CCC(C(=O)OC)C(=O)OC)cc12 | -0.0043 | 1.12 (inactive) | -6.93 (inactive) | -6.73 (inactive) | 1.54 (inactive) | 1.4 (inactive) | -0.0975 (inactive) | -0.112 (inactive) | -5.23 | -0.274
3 | CC(C)(C)OC(=O)CC[C@]12N=C(c3ccc(OCCCO)cc3)O[C@H]1c1ccccc1N(Cc1ccccc1)C2=O | 0.851 | 0.342 (inactive) | -0.922 (inactive) | -0.316 (inactive) | 0.95 (inactive) | 2.29 (inactive) | 1.1 (inactive) | 0.124 (inactive) | -1.55 | 0.0968
4 | NC(=O)[C@H]1[C@@H]2C(=O)O[C@@H](c3ccccc3)[C@@H](c3ccccc3)N2[C@@H](c2ccc(O)cc2)[C@]12C(=O)Nc1ccccc12 | -0.367 | -0.376 (inactive) | 0.0279 (inactive) | 0.0023 (inactive) | 0.0332 (inactive) | 0.575 (inactive) | -0.145 (inactive) | 0.0129 (inactive) | 0.417 | -0.0559
5 | C=CCNC(=O)[C@H]1[C@@H]2C(=O)O[C@@H](c3ccccc3)[C@@H](c3ccccc3)N2[C@@H](c2ccc(OCCO)cc2)[C@]12C(=O)Nc1ccc(C#CCNC(N)=O)cc12 | -0.598 | 2.3 (inactive) | 0.0869 (inactive) | 0.428 (inactive) | 1.99 (inactive) | 3.25 (inactive) | -0.575 (inactive) | -1.22 (inactive) | 0.687 | -0.163
6 | CO[C@H]1O[C@H](CO)[C@@H](OC(=O)Nc2cccc(F)c2)[C@H](OC(=O)Nc2ccccc2-c2ccccc2)[C@H]1OC(=O)Nc1ccccc1-c1ccccc1 | -4.61 | 0.748 (inactive) | -5.86 (inactive) | 0.791 (inactive) | 1.16 (inactive) | 1.03 (inactive) | -0.852 (inactive) | -0.516 (inactive) | -4.87 | -0.0925
7 | C=CCN1C(=O)[C@]2(O[C@H](CCO)[C@@H]([Si](C)(C)c3ccc(OC)cc3)[C@@H]2C)c2cc(N3C(=O)COc4ccccc43)ccc21 | -5.79 | 0.346 (inactive) | -8.88 (active) | 0.828 (inactive) | -0.34 (inactive) | 2.96 (inactive) | 1.55 (inactive) | 0.68 (inactive) | -6.28 | 0.0356
8 | [N-]=[N+]=NC[C@H](Cc1ccccc1)NC(=O)c1ccccc1 | 0.198 | -3.7 (inactive) | 1.46 (inactive) | -0.178 (inactive) | -0.382 (inactive) | -0.401 (inactive) | 0.487 (inactive) | 0.352 (inactive) | 0.839 | -0.394
9 | COc1ccc([Si](C)(C)[C@@H]2[C@@H](CCn3cc([C@H](O)c4ccccc4)nn3)O[C@]3(C(=O)N(Cc4cccc(N5C(=O)c6cccc7cccc5c67)c4)c4ccccc43)[C@H]2C)cc1 | -0.167 | 1.33 (inactive) | -2.01 (inactive) | 0.736 (inactive) | 0.106 (inactive) | 2.11 (inactive) | -0.494 (inactive) | -0.787 (inactive) | -1.19 | -0.217
10 | COc1cc(NN2C(C(O)c3cc(OC)c(OC)c(OC)c3)C=CC3C(=O)N(c4ccccc4)C(=O)C32)cc(OC)c1OC (stereo not given) | -1.95 | 0.585 (inactive) | -1.19 (inactive) | -1.42 (inactive) | 0.366 (inactive) | -0.147 (inactive) | -0.585 (inactive) | -0.511 (inactive) | -1.71 | 0.074
11 | [N-]=[N+]=Nc1ccccc1C[C@]1(C(=O)NCc2ccccc2)COC(c2ccc(OCCCO)cc2)=N1 | -0.85 | 0.858 (inactive) | -5.51 (inactive) | 0.363 (inactive) | -0.0837 (inactive) | 2.15 (inactive) | 0.728 (inactive) | 0.161 (inactive) | -4.83 | 0.212
12 | C=CCOC(=O)[C@H]1[C@@H]2C(=O)O[C@@H](c3ccccc3)[C@@H](c3ccccc3)N2[C@@H](c2ccc(OCCOC(=O)[C@H]3C[C@H]4C(=O)N[C@@H](CCCCNC(C)=O)C(=O)N4[C@H]3c3cccc(OCCO)c3)cc2)[C@]12C(=O)Nc1ccc(I)cc12 | -0.821 | 1.2 (inactive) | -0.682 (inactive) | 1.34 (inactive) | 2.63 (inactive) | 1.59 (inactive) | -0.817 (inactive) | -1.2 (inactive) | -0.538 | -0.0228
13 | CN(C)C(=O)[C@@]1(CCC(=O)OC(C)(C)C)N=C(c2ccc(OCCCO)cc2)O[C@H]1c1ccccc1CN=[N+]=[N-] | 0.891 | 0.481 (inactive) | -1.19 (inactive) | -0.261 (inactive) | 0.317 (inactive) | -0.0065 (inactive) | 0.364 (inactive) | 0.98 (inactive) | 0.885 | -0.0272
14 | Cc1cccc([C@H]2C[C@H]3C(I)=C[C@@H]2C(=O)[C@]32CO2)c1 | 0.644 | -10.5 (active) | -0.415 (inactive) | 0.284 (inactive) | 0.531 (inactive) | -0.639 (inactive) | -0.545 (inactive) | -1.15 (inactive) | 0.305 | 0.49
15 | CCOC(=O)C1=C[C@@H](C(C)(C)C)N(S(=O)(=O)c2ccc(C)cc2)[C@H]1c1ccccc1 | -0.159 | 1.53 (inactive) | -0.562 (inactive) | -0.294 (inactive) | 0.0083 (inactive) | 1.59 (inactive) | 0.128 (inactive) | -0.0515 (inactive) | -1.11 | -0.162
16 | CCCNC(=O)[C@@]1(Sc2ccc(C)cc2)CC(=O)N(C(C)C)[C@@H]1c1ccc(CO)cc1I | -0.202 | -1.18 (inactive) | -2.5 (inactive) | -0.5 (inactive) | 0.0714 (inactive) | 0.29 (inactive) | 0.337 (inactive) | -0.202 (inactive) | -2.53 | -0.039
17 | C=C(/C(=C/C[C@H](OC(=O)c1ccncc1)c1ccccc1OCCO)c1cnc2ccccc2c1)C(C)C | 0.495 | -0.147 (inactive) | -0.632 (inactive) | -3.77 (inactive) | 1.07 (inactive) | -0.07 (inactive) | 0.395 (inactive) | 0.313 (inactive) | 0.262 | -0.0771
18 | C=C(/C(=C/C[C@@H](OC(=O)c1ccncc1)c1cccc(OCCO)c1)c1cnc2ccccc2c1)C(C)C | -0.118 | -1.48 (inactive) | -0.59 (inactive) | -5.68 (inactive) | 1.86 (inactive) | 0.152 (inactive) | -0.192 (inactive) | -0.284 (inactive) | 0.0866 | 0.227
19 | C=C(C(=O)CC[C@H](OC(=O)c1ccccc1-c1ccccc1C(=O)O)c1ccccc1OCCO)C(C)C | 0.0659 | -1.04 (inactive) | 0.181 (inactive) | -0.169 (inactive) | 0.108 (inactive) | -0.0722 (inactive) | 0.88 (inactive) | 0.32 (inactive) | -0.268 | 0.194
